# Results published in the supplement of paper PMC3334620.
# Over roughly 33,000 sequences, “E-score (-0.5 to 0.5)” has its median near -0.013; the highest 2% begin near 0.3. For the sample, the highest values were picked, then their nearest neighbours and some sequences at random.
# Biological target: T1, Msn1 (UniProt P22148)
# T1 sequence: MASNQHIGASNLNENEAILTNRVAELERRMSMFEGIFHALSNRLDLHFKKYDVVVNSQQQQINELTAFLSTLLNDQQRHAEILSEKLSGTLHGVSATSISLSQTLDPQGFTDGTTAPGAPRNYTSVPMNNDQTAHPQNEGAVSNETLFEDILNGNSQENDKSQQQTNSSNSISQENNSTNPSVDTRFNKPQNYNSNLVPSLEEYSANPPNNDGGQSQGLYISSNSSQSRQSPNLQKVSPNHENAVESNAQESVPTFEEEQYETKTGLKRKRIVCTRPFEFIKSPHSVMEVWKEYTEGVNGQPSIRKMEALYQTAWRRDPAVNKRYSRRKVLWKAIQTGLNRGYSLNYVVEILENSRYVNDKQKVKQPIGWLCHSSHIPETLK
# Test: PBM E-score (8-mer binding enrichment) (E-score (-0.5 to 0.5)); higher = stronger / more preferred TF binding
# Settings: protein concentration: 200 nM; construct: GST-full length
# Description: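 Universal 'all 10-mer' protein binding microarrays (Agilent AMADID 015681) probed with GST-tagged S. cerevisiae TFs (full-length or DBD) made by in vitro transcription/translation (PURExpress), about 100-200 nM. Bound TF was detected with fluorescent anti-GST. Each ungapped 8-mer (which stands for itself and its reverse complement) is scored by the PBM enrichment score (E-score), a modified Wilcoxon-Mann-Whitney statistic from -0.5 to +0.5, computed with the Universal PBM Analysis Suite. Scale: above 0.35 generally sequence-specific binding.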
row,Sequence,PBM E-score
1,AAATTAAA,0.355
2,GACATGGC,0.276
3,CCGCTCTA,0.0134
4,GTTGGACA,0.437
5,ACACATCC,0.0829
6,GTACGACA,0.345
7,CAGACAAC,0.212
8,GAGGACTC,-0.078
9,ATCAGGAC,0.307
10,CTTCATCA,-0.143
11,ACAAATGC,0.304
12,GATTTTCA,0.209
13,AATTGTAG,0.167
14,CGCGGTGC,-0.123
15,ACATGTTC,0.147
16,ATGTGTCC,0.438
17,ATAAGTCG,0.0746
18,GAATGTAC,0.342
19,ATGTCTCA,0.446
20,AACTACTT,0.00311
21,GACGGAAA,0.106
22,CTGGAGTC,-0.182
23,ATGTCTGC,0.286
24,GGGGACCA,-0.223
25,AAATATAA,0.272
26,ACATGACA,0.297

row,Sequence,PBM E-score
1,AACCTACA,0.0149
2,ACTGACCT,-0.063
3,ACACCGTG,-0.05
4,CATTACGG,0.0771
5,CACATGAC,-0.0252
6,ACATTGTC,0.411
7,ACAGCCGA,-0.16
8,TGCTGACA,0.125
9,ACAGACGA,0.153
10,ACCGGACT,0.0676
11,ATGTCTTG,0.35
12,CCGTTGCA,0.0113
13,AGTGTCTC,0.0356
14,CTGGACAC,0.29
15,AGTACAAA,0.44
16,ATAAGACA,0.264
17,CTTAGACA,0.232
18,CAGGCGGA,0.223
19,AAAAGACA,0.342
20,CCCTGCCG,-0.254
21,ATTCCGGG,0.14
22,ACCTTCTG,-0.0438
23,TAACATAA,0.214
24,CGCGGACA,0.329
25,CCGGTACG,-0.262
26,ATATCCGG,0.11

row,Sequence,PBM E-score
1,CCGAACCC,-0.146
2,CTCAACGC,-0.267
3,CTGTCCGA,0.275
4,GCGTCTAC,-0.0433
5,AAAGACTT,0.0779
6,GTAGCGCA,-0.107
7,TATGACCA,0.0481
8,CATGTCCA,0.463
9,ACAAACTG,0.158
10,ACATGTTG,0.235
11,CTCGAACC,-0.0331
12,ACTTGTGC,-0.14
13,CCTTTTAC,0.0837
14,GAGTACAA,0.262
15,CTCGGACA,0.44
16,AAATGGAA,0.131
17,GCTGTGCC,0.00582
18,AAATGTTG,-0.0982
19,AACATATC,0.0631
20,ATTGCCGG,-0.0182
21,AGTACTTG,0.147
22,GCTCAACA,-0.0111
23,GCAAACCC,-0.225
24,ACGTACAG,-0.0675
25,ACCGGACG,-0.0239
26,CTGGACAA,0.43

row,Sequence,PBM E-score
1,GCATGGAC,0.268
2,CTTATGTA,0.124
3,TAGGGAAA,-0.0483
4,GGACACAA,0.462
5,GGATGTCA,0.305
6,GCGTGTAC,0.203
7,GACGGCTC,-0.211
8,AGTCACAA,0.114
9,AACGCTAC,-0.137
10,AGTAGGGG,-0.202
11,ATCGAAAT,-0.151
12,CACAAACC,-0.135
13,GGTGACAC,-0.0303
14,CCTCCGGA,0.102
15,CGTTTGTA,0.189
16,AAGTCTAC,0.0709
17,GCTTTCGA,-0.175
18,CTAGTAGC,-0.165
19,CGGACACA,0.371
20,GAAATACC,-0.0126
21,AATTAGTA,0.211
22,TATGGACA,0.476
23,GGCACTAC,-0.284
24,GCCTTTGA,0.0544
25,AAAAGACG,0.135
26,ACATGGAC,0.326

row,Sequence,PBM E-score
1,CGACAACA,0.204
2,GGAATAAA,0.119
3,AGTCCGGA,0.267
4,ATGTACAT,0.324
5,AATGGACT,0.19
6,TCCATCCA,-0.00245
7,CGGACACG,0.338
8,CAGACATC,0.246
9,AGACATTC,0.445
10,AGAACTCT,-0.119
11,ACTTCCCT,-0.185
12,GTGACACA,0.286
13,CAACAAAC,-0.0143
14,GTGATCTA,0.00906
15,CCACTGGA,-0.216
16,CTATGTCA,0.167
17,GACATATA,0.448
18,ATTGTACA,0.242
19,AGCGCAGC,-0.115
20,TTCCTAAA,0.0739
21,CAACAAAA,0.0735
22,AGCCACTA,-0.0424
23,ACATGCCT,-0.119
24,TGACATAA,0.364
25,AATCCTTA,-0.134
26,CCATTGTC,0.311

row,Sequence,PBM E-score
1,TCGTACAA,0.294
2,CACACTAC,-0.188
3,ACATATGC,-0.0219
4,GGACAACA,0.337
5,GGGTCCAA,-0.104
6,GCGGGCAC,-0.0424
7,GTGGACAA,0.468
8,CTGGGGCC,-0.384
9,CGACCCCA,-0.177
10,AAAATTCG,0.232
11,AATGTCAT,0.46
12,CTGGTATC,-0.0417
13,AGAGATAT,0.0248
14,TATATGCA,0.102
15,CCTCGTTC,-0.202
16,GGTCACAA,-0.0198
17,ATCCTAAC,0.0664
18,TAAGTTAA,-0.0568
19,CGAGAGTC,-0.131
20,ACATGTTA,0.199
21,TGGCCCCA,-0.338
22,AATGTCTG,0.436
23,GGTGGAGA,-0.396
24,TCGGGACA,0.456
25,CCAGCAAA,0.06
26,GCGTCCCA,0.0223

row,Sequence,PBM E-score
1,CGACAACC,0.0461
2,CAGGTAAC,-0.0911
3,CGAAGACA,0.259
4,ACCAGGAC,0.329
5,TCACTAGA,0.0764
6,ACGGACCA,0.0706
7,CCAGTACG,-0.0732
8,CCAAGGGC,-0.126
9,ACGTCCGA,-0.00037
10,ATGTCAAA,0.323
11,GTGTCTCA,0.286
12,CATATGTA,0.245
13,AATGCGGA,0.114
14,TAAAGACA,0.356
15,ACAAACGC,0.172
16,CTCTGAGA,-0.0856
17,GCCCATGA,-0.081
18,ACTAAAAA,0.309
19,AAGACACA,0.169
20,TCTGACAA,0.198
21,ATACAGCA,0.103
